# Experimental data: the supplement of paper PMC12669032
# Values without a mark were called inactive.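 Rule for the calls: active = AUC reduced over 20% with Padj below 0.05 in at least 2 of 3 replicates; inactive = otherwise.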
# Tests used:
# Assay in all cases: growth AUC relative to DMSO control (median of replicates) (fraction); higher = more growth (less inhibition), active = hit call of the paper
# Conditions in all cases: 20 µM; 24 h
# Akkermansia muciniphila = system: Akkermansia muciniphila
# Summary of the method: (§1)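 Gut bacterial monocultures in mGAM were treated with 20 µM compound (1% DMSO) and grown anaerobically at 37 °C in round-bottom 96-well plates from OD600 0.05. OD600 was read hourly for 24 h, with the minimum OD set to 0. Area under the growth curve was normalised to the plate median of solvent-only wells, or to row and column medians on the industrial chemical plate. Each value is the median of three biological replicates, each grown on a separate day.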
# Bacteroides caccae = system: Bacteroides caccae
# Summary of the method: as §1
# Bacteroides clarus = system: Bacteroides clarus
# Summary of the method: as §1
# Bacteroides dorei = system: Bacteroides dorei
# Summary of the method: as §1
# Bacteroides stercoris = system: Bacteroides stercoris
# Summary of the method: as §1
# [1] = system: Bacteroides thetaiotaomicron
# Summary of the method: as §1
# Bacteroides uniformis = system: Bacteroides uniformis
# Summary of the method: as §1
# [2] = system: Bifidobacterium longum subsp. longum
# Summary of the method: as §1
# Clostridium difficile = system: Clostridium difficile
# Summary of the method: as §1
# Collinsella aerofaciens = system: Collinsella aerofaciens
# Summary of the method: as §1
Structure (SMILES),growth AUC (Akkermansia muciniphila),growth AUC (Bacteroides caccae),growth AUC (Bacteroides clarus),growth AUC (Bacteroides dorei),growth AUC (Bacteroides stercoris),growth AUC [1],growth AUC (Bacteroides uniformis),growth AUC [2],growth AUC (Clostridium difficile),growth AUC (Collinsella aerofaciens)
CCCCOC(=O)c1ccccc1C(=O)OCCCC,1.05,0.94,1.01,0.998,0.99,1,0.978,0.938,1.02,0.985
CC(C)(C)c1cc([N+](=O)[O-])cc([N+](=O)[O-])c1O,0.623,0.973,0.742 (active),0.931,1.03,0.837,0.876,0.964,0.885,0.96
COC(=O)c1ccccc1S(=O)(=O)NC(=O)Nc1nc(C)nc(OC)n1,1.1,1.02,0.982,1.01,0.849,0.995,1.03,1,1.01,0.957
CNC(=O)O/N=C(\SC)C(=O)N(C)C,1.01,0.999,0.967,1.05,1.05,0.993,1.01,0.957,0.965,0.999
O=C(O)COc1cc(Cl)c(Cl)cc1Cl,0.934,1.02,0.954,1.01,0.978,0.985,1.01,0.708,1.01,1.07
CCCSP(=S)(OCC)Oc1ccc(SC)cc1 (stereo not given),0.897,0.998,0.958,1,1.06,0.979,0.998,0.971,1.01,1.04
Clc1ccc(C(c2ccc(Cl)cc2)C(Cl)(Cl)Cl)cc1,1.1,0.934,0.763 (active),0.955,0.127 (active),0.866,0.798 (active),0.886,0.943,0.869
COP(=S)(OC)Oc1ccc(S(=O)(=O)N(C)C)cc1,0.82,0.947,0.999,0.962,0.84,0.983,0.981,0.984,0.976,0.977
COC(=O)[C@@H](C)N(C(=O)Cc1ccccc1)c1c(C)cccc1C,0.957,0.968,0.98,0.964,0.954,0.93,0.897,1.01,0.998,1.03
CCCN(CCOc1c(Cl)cc(Cl)cc1Cl)C(=O)n1ccnc1,1.05,0.886,0.967,0.941,1.14,0.869,0.836,0.89,0.982,1.02
CS(=O)(=O)c1ccc(C(=O)C2C(=O)CCCC2=O)c([N+](=O)[O-])c1,0.895,0.986,0.946,0.977,0.979,0.972,0.965,0.965,0.986,0.972
CNC(=O)/C(=N\OC)c1ccccc1Oc1ccccc1,0.873,0.981,0.959,0.97,0.953,1.02,0.998,0.987,1.01,1.03
CCCCOC(=O)N(C)SN(C)C(=O)Oc1cccc2c1OC(C)(C)C2,1.03,1.02,0.969,1.01,1.08,1.04,1,1.11,0.992,1.01
CNC(=O)N(C)c1nnc(C(C)(C)C)s1,0.742,1.02,0.97,1.05,1,0.993,1.01,0.925,1,1.04
Cc1ccn2nc(S(=O)(=O)Nc3c(F)cccc3F)nc2n1,1.04,0.968,0.986,0.957,0.955,0.985,1.06,1.03,1.03,0.945
COc1c(Cl)ccc(Cl)c1Cl,1.02,0.971,0.985,0.995,1.19,1.01,0.99,1.04,1.01,0.98
CCCOCCN(C(=O)CCl)c1c(CC)cccc1CC,1.11,0.979,0.981,0.976,0.919,0.95,0.895,1.05,0.971,0.972
CCCCCCCC(=O)Oc1c(I)cc(C#N)cc1I,1.1,0.886,0.864,0.962,1.1,0.951,0.88,1.03,0.998,0.989
FC(F)C(F)(F)OCC(Cn1cncn1)c1ccc(Cl)cc1Cl (stereo not given),0.949,0.967,0.921,0.924,0.957,0.921,0.957,0.967,0.985,0.93
CS(=O)(=O)NC(=O)c1cc(Oc2ccc(C(F)(F)F)cc2Cl)ccc1[N+](=O)[O-],1.03,1.01,0.955,0.972,0.875,0.993,0.992,1.04,0.94,0.951
Clc1cc(Cl)c(Cl)c(Cl)c1,0.953,0.971,0.989,0.957,0.887,0.997,1.02,1,0.977,0.922
Oc1ccc(Cl)cc1Cl,1.15,0.802,0.979,0.893,0.938,0.936,0.913,1.05,0.946,0.909
Cc1cnc(C2=NC(C)(C(C)C)C(=O)N2)c(C(=O)O)c1 (stereo not given),1.05,0.987,0.993,1.02,0.976,1.01,1.01,1.03,1.01,1.02
O=P(OCCCl)(OCCCl)OCCCl,0.628 (active),0.985,0.986,0.995,0.651 (active),0.972,0.874,0.895,0.963,0.977
CCC(=O)Nc1ccc(Cl)c(Cl)c1,0.797,1,0.978,1.03,0.972,0.988,0.969,0.837,1.03,0.999
CNC(=O)ON=C(C)C(C)SC (stereo not given),1.1,0.726 (active),1.03,0.983,1.3,0.916,0.838,1.03,0.927,0.979
CCCSP(=S)(OCC)Oc1ccc(Cl)cc1Cl (stereo not given),1.06,0.796,1.05,0.98,1.41,0.961,1.01,1.07,1.05,0.965
CCOC(=O)COc1cc(-c2nn(C)c(OC(F)F)c2Cl)c(F)cc1Cl,0.977,0.974,0.986,0.99,0.965,1.01,1.04,1.03,1.02,1.04
CCOC1Oc2ccc(OS(C)(=O)=O)cc2C1(C)C (stereo not given),1.03,0.907,0.978,0.889,0.897,0.987,0.993,1.01,0.99,0.916
